We go through eight compounds from PubChem BioAssay (EPA / NIEHS).

“And” between values parts separate entries of the source, which are not always exact repeats. Equal entries are not always repeated. Records with an inconclusive call do not appear. More than one record can exist for a structure, and the calls need not agree. The source made the active and inactive calls. Rule for the calls, unless noted: active = hit-call score of the fitted dose curve at least 0.9, where 1 is the maximum; inactive = score below 0.9.

The test system of assay [1] is DIO3 (gene 1735). Put plainly: CCTE_GLTED_hDIO3: CCTE's human Deiodinase 3 (DIO3) Inhibition Assay, Great Lakes Toxicology and Ecology Division (GLTED) Lab (AID 2284055; active = hit-call score of the fitted dose curve at least 0.9, where 1 is the maximum;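 note: potency is for inhibition seen as loss of released iodide signal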). A digest of the protocol: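 hDIO3 (adenovirus-expressed) + test chemical, 3 h incubation; free iodide quantified by Sandell-Kolthoff reaction, absorbance read-out. DMSO negative control, n=3.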
The nature of assay [2]: CCTE_Shafer_MEA_dev_LDH: CCTE's Lactate Dehydrogenase Assay for Cytotoxicity in the Neural Network Formation Assay, Shafer Lab (AID 2284068; active = hit-call score of the fitted dose curve at least 0.9, where 1 is the maximum;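 note: exposure for twelve days from plating with re-dosing on DIV 5 and 9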). A digest of the protocol: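 Developing rat cortical networks on MEA plates are exposed to compound for 12 days from plating. LDH activity is measured spectrophotometrically, with DMSO as baseline.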
The nature of assay [3]: CCTE_Shafer_MEA_acute_AB: CCTE's Alamar Blue Assay for Cytotoxicity in the Neural Acute Assay, Shafer Lab (AID 2284069; active = hit-call score of the fitted dose curve at least 0.9, where 1 is the maximum;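 note: active compounds lower the viability signal compared with DMSO wells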). In short, it runs like this: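 Cytotoxicity endpoint for acute MEA exposures of primary rat cortical neurons on day 13 or 15. Resazurin reduction is read fluorescently at 544/590 nm, with DMSO as the negative-control baseline.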
A short description of assay [4]: CCTE_Shafer_MEA_dev_AB: CCTE's Alamar Blue Assay for Cytotoxicity in the Neural Network Formation Assay, Shafer Lab (AID 2284083; active = hit-call score of the fitted dose curve at least 0.9, where 1 is the maximum;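 note: resazurin reduction fluorescence as viability of cultured neurons; twelve days of exposure from plating with re-dosing on DIV 5 and 9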). A digest of the protocol:
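Cytotoxicity companion to the developmental MEA: primary rat cortical neurons, 12-day exposure starting day 0, compound refreshed DIV 5 and 9; resazurin fluorescence, fitted against DMSO vehicle.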

A short description of assay [5]: CCTE_Shafer_MEA_dev_mutual_information_norm: CCTE's Neural Network Formation Assay for Mutual Information Normalization, Shafer Lab (AID 2284091).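 For AC50: mutual information between electrodes summarised as area under curve across four recording days; potency is for a decrease in mutual information relative to DMSO.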 A digest of the protocol:
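Shared information across electrodes, tracked on days 5, 7, 9 and 12 of network development and collapsed as trapezoidal area under the curve. Rat cortical cultures were treated continuously from plating, with treatment renewed at feeds on DIV 5 and 9; DMSO baseline, negative-direction fit.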

Assay [6] is described as follows: CCTE_Shafer_MEA_dev_correlation_coefficient_mean: CCTE's Neural Network Formation Assay for Mean Correlation Coefficient, Shafer Lab (AID 2284093).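 For AC50: well mean pairwise spike train correlation integrated as AUC over recording days 5 to 12; potency fitted for loss of correlation relative to DMSO vehicle wells.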 In short, it runs like this:
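Extracellular firing from rat cortical networks on 48-well MEAs, DMSO-referenced, negative fitting direction. Compound present from plating to DIV12; mean pairwise correlation per well integrated over DIV5–12 recordings by trapezoidal AUC.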

Assay [7] in a line: UKN2_HCS_IMR90_neural_migration: University of Konstanz (UKN) Leist Lab Neural Crest Cell Migration Assay in human induced IMR90 Pluripotent Stem Cells (UKN2) (AID 2284204). Particulars: actives raise or lower the signal. In short, it runs like this: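 High-content imaging of calcein-AM and Hoechst stained cells quantifies migration into a stopper-defined gap after 24 h compound exposure. Neural crest cells from IMR90 iPSC migrated 24 h in EGF/FGF N2-S medium before dosing; DMSO baseline.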

Assay [8] in a line: IUF_NPC1b_proliferation_BrdU_72hr: Leibniz Research Institute for Environmental Medicine (IUF) 72-hour Neural Progenitor Cell Bromodeoxyuridine (BrdU) Proliferation Assay (NPC1b) (AID 2284207). A digest of the protocol: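 Human fetal cortex-derived (GW 16-19) neural progenitor spheres, 0.25-0.35 mm, one per well in EGF/FGF proliferation medium, exposed to compound for 72 h at 37C, pH 7.2-7.6. BrdU incorporation over the final 16 h read by luminescence ELISA, relative to DMSO.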

Assay [9] is described as follows: IUF_NPC1a_proliferation_area_72hr: Leibniz Research Institute for Environmental Medicine (IUF) 72-hour Neural Progenitor Cell Proliferation Area Assay (NPC1a) (AID 2284208). In short, it runs like this:
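hNPC spheres (human fetal cortex, GW 16-19), one per poly-Hema U-bottom well; EGF+FGF medium; dosed day 0, no re-dosing; 72 h, 37C, 5% CO2; phase-contrast sphere area; DMSO = baseline; minus-GF = positive ctrl.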

Assay [10] is described as follows: IUF_NPC1_viability_72hr: Viability Assessment at 72 hours in the Leibniz Research Institute for Environmental Medicine (IUF) Neural Progenitor Cell Proliferation Assay (NPC1) (AID 2284209). In short, it runs like this: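 Alamar blue fluorescence (RFU) after 72 h exposure, normalized to DMSO baseline. hNPC spheres from GW 16-19 fetal cortex, single sphere per well in growth-factor medium; no compound renewal.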

A short description of assay [11]: CCTE_Mundy_HCI_Cortical_Synap_Neur_Matur_NeuriteSpotCountPerNeuriteLength: CCTE's Synaptogenesis and Neurite Maturation Assay in rat cortical cells for Neurite Spot Count per Neurite Length, Mundy Lab (AID 2284210). A digest of the protocol: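 Synaptophysin spots per unit neurite length, measured by automated imaging of MAP2/synaptophysin/Hoechst-stained neurons. Cultures from rat cortex received chemical at DIV 7 with media change through DIV 12; glial growth arrested by AraC at DIV 5; DMSO baseline.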

Assay [12] is described as follows: CCTE_Mundy_HCI_Cortical_Synap_Neur_Matur_BPCount: CCTE's Synaptogenesis and Neurite Maturation Assay in rat cortical cells for Branch Point Count, Mundy Lab (AID 2284211). In short, it runs like this: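 In this multiplexed morphology assay, cortical cells from rat receive chemicals at DIV 7 and are fixed at DIV 12, then immunostained and imaged; branch points are counted, with DMSO as baseline.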

A short description of assay [13]: CCTE_Mundy_HCI_Cortical_NOG_NeuriteCount: CCTE's Neurite Outgrowth Assay in rat cortical cells for Neurite Count, Mundy Lab (AID 2284212).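 Note: cells fixed about two days after chemical exposure began.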 In short, it runs like this:
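Rat cortical primary cells; compound added 2 h post-plating, 1/10 dilution of working solution. Anti-betaIII-tubulin/AF488 ICC; ArrayScan neurite count vs DMSO.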

Assay [14] can be described thus: CCTE_Mundy_HCI_Cortical_NOG_NeuriteLength: CCTE's Neurite Outgrowth Assay in rat cortical cells for Neurite Length, Mundy Lab (AID 2284213).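 For AC50: neurites imaged about 48 to 50 h after chemical exposure began.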 A digest of the protocol:
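First, rat primary cortical cells were plated and, 2 h later, given test chemical as a 1/10 dilution. Finally, βIII-tubulin immunostaining enabled automated imaging of neurite length.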

A short description of assay [15]: CCTE_Mundy_HCI_Cortical_Synap_Neur_Matur_NeuriteLength: CCTE's Synaptogenesis and Neurite Maturation Assay in rat cortical cells for Neurite Length, Mundy Lab (AID 2284214). In short, it runs like this:
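Read-out: high-content imaging of MAP2-labelled neurites, with synaptophysin and Hoechst co-stain, in rat cortical cultures fixed at DIV 12. Activity fitted in positive direction relative to DMSO baseline.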

A short description of assay [16]: CCTE_Mundy_HCI_Cortical_Synap_Neur_Matur_NeuriteSpotCountPerNeuron: CCTE's Synaptogenesis and Neurite Maturation Assay in rat cortical cells for Neurite Spot Count per Neuron Count, Mundy Lab (AID 2284215). A digest of the protocol: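 Read-out: neurite-associated synaptophysin puncta per neuron, imaged by high-content analysis after MAP2, synaptophysin and Hoechst staining. Rat primary cortical cultures, dosed DIV 7 through DIV 12; DMSO served as baseline.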

Assay [17] can be described thus: CCTE_Shafer_MEA_acute_LDH: CCTE's Lactate Dehydrogenase Assay for Cytotoxicity in the Neural Acute Assay, Shafer Lab (AID 2284086; active = hit-call score of the fitted dose curve at least 0.9, where 1 is the maximum;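 note: active means LDH release rises above DMSO vehicle level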). A digest of the protocol: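 LDH absorbance at 490 nm in medium taken right after 40-min compound exposure; rat primary cortical neuron networks on MEA plates, days post-plating 13 or 15. Increase over DMSO baseline scored as cytotoxicity.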

Assay [18] can be described thus: UKN5_HCS_SBAD2_cell_viability: Viability Assessment in the University of Konstanz (UKN) Leist Lab Neurite Outgrowth Assay in human iPSC-derived immature Dorsal Root Ganglia Neurons (UKN5) (AID 2284056). A digest of the protocol: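 iPSC-derived immature peripheral neurons (SBAD2) seeded on Matrigel with CHIR99021, SU5402 and DAPT, dosed 1 h later for 24 h. Viability from Hoechst H-33342 and calcein-AM live staining, high-content imaging; bidirectional fit versus DMSO.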

A short description of assay [19]: UKN5_HCS_SBAD2_neurite_outgrowth: University of Konstanz (UKN) Leist Lab Neurite Outgrowth Assay in human iPSC-derived immature Dorsal Root Ganglia Neurons (UKN5) (AID 2284070). The following applies: actives raise or lower the signal. In short, it runs like this:
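Cryopreserved SBAD2 peripheral neurons were seeded at 100.000 cells/cm2 in N2-S/KSR medium containing CHIR99021, SU5402 and DAPT, then exposed to compounds for 24 h. Neurite area from calcein-AM high-content imaging was fitted bidirectionally against DMSO.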

Assay [20] is described as follows: UKN4_HCS_LUHMES_neurite_outgrowth: University of Konstanz (UKN) Leist Lab Neurite Outgrowth Assay in human LUHMES cells (UKN4) (AID 2284206). The following applies: actives raise or lower the signal. In short, it runs like this:
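Read-out: calcein-AM neurite area by high-content fluorescence imaging, with Hoechst H-33342 viability counterstain, after 24 h chemical exposure of day-2 differentiated LUHMES cells. Activity fitted bidirectionally against DMSO baseline.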

With `CO/N=C(/C1=NOCCO1)c1ccccc1Oc1ncnc(Oc2ccccc2Cl)c1F`, the AC50 in assay [1] is 15.9 µM (active); in assay [2], 643 nM (active) and 858 nM (active); in [4], 1.47 µM (active) and 2.27 µM (active); in assay [5], 401 nM (active) and 924 nM (active); in assay [6] it was 844 nM (active) and 1.02 µM (active); in assay [8], 0.142 µM (active). The concentration at half-maximal activity (AC50) is 3.03 µM (active) in assay [11]; 7.61 µM (active) in [12]; 3.51 µM (active) in assay [13]; 2.74 µM (active) in [14]; 4.34 µM (active) in assay [15]; 2.16 µM (active) in [16]. For the same compound, the compound was classed as inactive in assay [3], in assay [7], in assay [9] and in assay [10].

Take `OC(c1ccc(Cl)cc1)(c1ccc(Cl)cc1)C(Cl)(Cl)Cl`: the AC50 in [1] was 15.8 µM (active). The compound was called inactive in [3] and in assay [17].

For `CCOP(=O)(OCC)Oc1nc(Cl)c(Cl)cc1Cl`, the AC50 in assay [18] was 18.3 µM (active); in [2], 610 nM (active) and 413 nM (active); in assay [19] it was 14.6 µM (active); in assay [4], 9.43 µM (active) and 334 nM (active); in [5], 872 nM (active) and 2.17 µM (active); in assay [6] it was 5.46 µM (active) and 7.1 µM (active). For the same compound, the concentration at half-maximal activity (AC50) is 8.27 µM (active) in assay [9], 16.2 µM (active) in assay [15] and 9.92 µM (active) in assay [16]. Further, the call in assay [2], in assay [3], in assay [4], in assay [17], in assay [5] and in assay [6] was inactive. Besides, the compound was called inactive in assay [7], in assay [20], in assay [8], in assay [10], in assay [11] and in assay [12]. Moreover, the result in assay [13], in assay [14], in assay [15] and in assay [16] was inactive.

Consider `Cc1nc(N(C)C)nc(OC(=O)N(C)C)c1C`, for which the AC50 in assay [1] is 10 µM (active). The outcome in assay [17] was inactive.

As to `CCCCOCN(C(=O)CCl)c1c(CC)cccc1CC`, the concentration at half-maximal activity (AC50) in assay [1] was 37.6 µM (active).

Consider `CCOC(=O)C(C)OC(=O)c1cc(Oc2ccc(C(F)(F)F)cc2Cl)ccc1[N+](=O)[O-]` (stereo unspecified), for which the compound was called inactive in [2], in assay [3], in assay [4], in assay [17], in assay [5] and in [6].

For `CCN(CC)c1nc(C)cc(OP(=S)(OC)OC)n1`, the AC50 in [1] is 25.3 µM (active); in assay [2], 29.2 µM (active); in [4], 50 µM (active); in assay [5], 21.8 µM (active); in assay [6] it was 27.4 µM (active); in assay [12], 67.1 µM (active). For the same compound, the concentration at half-maximal activity (AC50) is 79.4 µM (active) in assay [13], 88.7 µM (active) in assay [14], 78.6 µM (active) in [15] and 84.5 µM (active) in assay [16]. Also, the compound was classed as inactive in assay [11].

Turning to `CC1(C)C(C=C(Cl)Cl)C1C(=O)OC(C#N)c1cccc(Oc2ccccc2)c1` (stereo unspecified), the compound was classed as inactive in assay [2], in [3], in assay [4], in assay [17], in assay [5] and in assay [6]. Further, the compound was called inactive in [8], in [9], in assay [10], in assay [11], in [13] and in [14]. The compound was called inactive in assay [15] and in assay [16]. The AC50 was 1.43 µM (active) in assay [5], 3.6 µM (active) in assay [6] and 0.00451 µM (active) in assay [12].
